Assay [1] is described as follows: TAMU_PeakParms_SingleDonor1434_Chronotropy: Texas A&M University (TAMU) 1.5-hr Human Induced Pluripotent Stem Cell (iPSC)-derived Cardiomyocytes Calcium (Ca+2) Flux Assay for Cardiotoxicity: Chronotropy (changes in peak frequency) (AID 2284217). To be noted: actives raise or lower the signal. In outline: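 Beat rate, as mean Ca2+-flux peak frequency, was read from donor 1434 iPSC cardiomyocytes 90 min after exposure to 0.2–100 uM test chemical (0.5% DMSO). Wells that stopped beating were excluded; EC05 from bidirectional DMSO-referenced fitting.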

Assay [2] can be described thus: BSK_BT_PBMCCytotoxicity: PBMC Cytotoxicity Assessment in the BioMAP Diversity Plus: BT Assay (AID 2284225).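 Also: PBMC viability measured by Alamar Blue dye reduction fluorescence.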 The conditions noted are these: primary human B cells with PBMC. In outline: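 PBMC (75,000/well) pretreated with compound 1 h, then activated with SEB and TSST-1 (20 ng/mL each final), incubated 90 h; Alamar Blue added 6 h, fluorescence read at 546/580 nm. Fitted relative to DMSO.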

Read-out in assay [3]: Secreted IgG (sIgG), gene 3500
As to the kind of experiment: BSK_BT_sIgG: BioMAP Diversity Plus: BT Assay for Secreted IgG (sIgG) Biomarker Activity (AID 2284226). The conditions noted are these: primary human B cells with PBMC. In outline: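 Human B cell plus PBMC co-culture; secreted IgG measured by ELISA 24 h after chemical dosing. Response fitted in positive direction relative to DMSO baseline.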

A short description of assay [4]: BSK_BT_Bcell_Proliferation: Viability Assessment in the BioMAP Diversity Plus: BT Assay for B cell Proliferation (AID 2284227). The conditions noted are these: primary human B cells with PBMC. In outline:
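Human B cell/PBMC co-culture; test chemical added; 72 h; TCA fix (10%), 0.1% SRB stain, A560 for total protein as a proliferation read-out; positive-direction fit vs DMSO baseline.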

Read-out in assay [5]: Interleukin 6 (IL6), IL6 (gene 3569)
As to the kind of experiment: BSK_BT_xIL6: BioMAP Diversity Plus: BT Assay for Interleukin 6 (IL6) Biomarker Activity (AID 2284228). To be noted: primary human B cells with PBMC. A digest of the protocol: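 Human B cell plus PBMC co-culture exposed to test chemical for 24 h; secreted IL-6 quantified by Luminex xMAP bead assay. Activity fitted in the positive direction against DMSO as negative control and baseline.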

Read-out in assay [6]: Interleukin 17A (IL17A), IL17A (gene 3605)
As to the kind of experiment: BSK_BT_xIL17A: BioMAP Diversity Plus: BT Assay for Interleukin 17A (IL17A) Biomarker Activity (AID 2284229). To be noted: primary human B cells with PBMC. A digest of the protocol: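 B cells co-cultured with PBMC were exposed to test chemicals, and secreted IL-17A was quantified 24 h after dosing by Luminex xMAP bead immunoassay. Activity was fitted in the gain direction against DMSO as baseline.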

Read-out in assay [7]: Tumor necrosis factor (Homo sapiens) (UniProt P01375)
The assay is described as follows: BSK_BT_xTNFa: BioMAP Diversity Plus: BT Assay for Tumor necrosis factor alpha (TNF-alpha) Biomarker Activity (AID 2284230). To be noted: primary human B cells with PBMC. In outline: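 Read-out: Luminex xMAP quantitation of secreted TNF-alpha from a B cell/PBMC co-culture 24 h after compound addition. Signal analysed relative to DMSO vehicle, positive fitting direction.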

Read-out in assay [8]: Vascular cell adhesion molecule 1 (VCAM1), VCAM1 (gene 7412)
The assay is described as follows: BSK_MyoF_VCAM1: BioMAP Diversity Plus: MyoF Assay for Vascular cell adhesion molecule 1 (VCAM1) Biomarker Activity (AID 2284231). The conditions noted are these: primary human lung fibroblasts. A digest of the protocol:
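Primary human lung fibroblasts were dosed with test chemical for 24 h, then cell-surface VCAM-1 was measured by ELISA. Activity was fitted in the positive direction against DMSO as negative control and baseline.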

A short description of assay [9]: CCTE_Mundy_HCI_hNP1_Pro_ResponderAvgInten: CCTE's Proliferation Assay in human neuroprogenitor cells, Mundy Lab (AID 2284224; active = hit-call score of the fitted dose curve at least 0.9, where 1 is the maximum;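 also: human neural progenitor cells hNP1 derived from WA09 embryonic stem cells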). A digest of the protocol:
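Human neuroprogenitors (hNP1, WA09 lineage) receive test chemical after 40 to 44 hours of attachment. A four-hour BrdU pulse begins twenty hours later, followed by fixation and high content imaging; signal is referenced to DMSO controls.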

A short description of assay [10]: CCTE_Mundy_HCI_Cortical_NOG_NeuriteLength: CCTE's Neurite Outgrowth Assay in rat cortical cells for Neurite Length, Mundy Lab (AID 2284213).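 As to AC50: neurites imaged about 48 to 50 h after chemical exposure began.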 In outline:
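Neurite length was read by high-content imaging of βIII-tubulin-labelled neurites in rat primary cortical cultures. Activity was fitted relative to DMSO.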

The nature of assay [11]: CCTE_Mundy_HCI_Cortical_Synap_Neur_Matur_NeuriteLength: CCTE's Synaptogenesis and Neurite Maturation Assay in rat cortical cells for Neurite Length, Mundy Lab (AID 2284214). A digest of the protocol:
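Rat primary cortical cultures, AraC added DIV 5, dosed DIV 7 through DIV 12 […]. Fixed, MAP2/synaptophysin immunostained with Hoechst; neurite length by high-content imaging, fitted in positive direction versus DMSO.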

A short description of assay [12]: CCTE_Mundy_HCI_Cortical_Synap_Neur_Matur_NeuriteSpotCountPerNeuron: CCTE's Synaptogenesis and Neurite Maturation Assay in rat cortical cells for Neurite Spot Count per Neuron Count, Mundy Lab (AID 2284215). In outline:
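Rat primary cortical cells received AraC at DIV 5, then chemicals with a media change at DIV 7, and were fixed at DIV 12. Synaptophysin puncta on MAP2-stained neurites per neuron were counted by high-content imaging, fitted relative to DMSO.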

The nature of assay [13]: CCTE_Mundy_HCI_Cortical_Synap_Neur_Matur_SynapseCount: CCTE's Synaptogenesis and Neurite Maturation Assay in rat cortical cells for Synapse Count, Mundy Lab (AID 2284218). A digest of the protocol:
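Rat primary cortical cultures, AraC at DIV 5, chemical dosing DIV 7 to DIV 12 (288.33 h). Fixed cells stained for MAP2, synaptophysin and Hoechst; synapses per neuron counted by high-content imaging, loss of signal versus DMSO.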

Assay [14] is described as follows: CCTE_Mundy_HCI_hN2_NOG_NeuriteLength: CCTE's Neurite Outgrowth Assay in human hN2 cells for Neurite Length, Mundy Lab (AID 2284220; active = hit-call score of the fitted dose curve at least 0.9, where 1 is the maximum). A digest of the protocol: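 Using βIII-tubulin immunofluorescence and Hoechst nuclear counterstain, this component quantifies neurite length in hNP1-derived neurons.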
The nature of assay [15]: CCTE_Mundy_HCI_Cortical_Synap_Neur_Matur_CellBodySpotCount: CCTE's Synaptogenesis and Neurite Maturation Assay in rat cortical cells for Cell Body Spot Count, Mundy Lab (AID 2284223). A digest of the protocol:
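Rat primary cortical cultures received AraC at DIV 5 to arrest glia, were dosed with chemical at DIV 7 with media change, and were fixed at DIV 12 (288.33 h). Synaptophysin puncta on MAP2-positive cell bodies per neuron were counted by high-content imaging versus DMSO.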

Assay [16] in a line: UKN4_HCS_LUHMES_cell_viability: Viability Assessment in the University of Konstanz (UKN) Leist Lab Neurite Outgrowth Assay in human LUHMES cells (UKN4) (AID 2284232). A digest of the protocol:
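LUHMES precursors differentiated 2 days, replated at 30000 cells/well without cAMP/GDNF, then compound-treated 24 h. Viability from Hoechst H-33342 and calcein-AM live staining (30 min) by high-content fluorescence imaging; bidirectional fit versus DMSO.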

Assay [17] can be described thus: UKN2_HCS_IMR90_cell_viability: Viability Assessment in the University of Konstanz (UKN) Leist Lab Neural Crest Cell Migration Assay in human induced IMR90 Pluripotent Stem Cells (UKN2) (AID 2284233).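 Also: viability of neural crest cells differentiated from IMR90 iPSC measured by calcein-AM fluorescence imaging; cells exposed to compound for 24 h after a 24 h migration phase.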 In outline: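 iPSC-derived (IMR90) neural crest cells seeded around silicone stoppers on PLO/laminin/fibronectin; after 24 h migration in N2-S with EGF/FGF, chemical added for 24 h. Calcein-AM/Hoechst stained 30 min, high-content imaged; bidirectional fit versus DMSO.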

Assay [18] in a line: CCTE_Mundy_HCI_Cortical_NOG_NeuriteCount: CCTE's Neurite Outgrowth Assay in rat cortical cells for Neurite Count, Mundy Lab (AID 2284212).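 Also: cells fixed about two days after chemical exposure began.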 In outline: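 Neurite number per cell from high-content imaging of betaIII-tubulin immunostaining, with Hoechst nuclear counterstain.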
Assay [19] can be described thus: CCTE_Mundy_HCI_Cortical_Synap_Neur_Matur_NeuriteCount: CCTE's Synaptogenesis and Neurite Maturation Assay in rat cortical cells for Neurite Count, Mundy Lab (AID 2284222). A digest of the protocol:
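Rat cortical neurons, 96-well; AraC DIV 5; chemical + media change DIV 7; end DIV 12. Fix PFA/Hoechst, anti-MAP2 + anti-synaptophysin IF. HCI neurite count vs DMSO baseline.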

Assay [20] in a line: CCTE_Mundy_HCI_hN2_NOG_NeuriteCount: CCTE's Neurite Outgrowth Assay in human hN2 cells for Neurite Count, Mundy Lab (AID 2284219; active = hit-call score of the fitted dose curve at least 0.9, where 1 is the maximum). In outline:
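In this morphology assay, hNP1-derived neurons received test chemical 2 h post-plating and were fixed two days later in warm paraformaldehyde/sucrose containing Hoechst 33342. Neurites, labelled by rabbit anti-βIII-tubulin (1:800) and Alexa Fluor-488 (1:500), were counted automatically.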

“And” between values parts separate entries of the source, which are not always exact repeats. Equal entries are not always repeated. Results filed as inconclusive are left out. Some compounds were tested as several samples or in several runs, with calls that do not always agree. The source made the active and inactive calls. The calls were made as follows, unless noted: active = hit-call score of the fitted dose curve at least 0.9, where 1 is the maximum; inactive = score below 0.9.

The AC50 is the concentration giving half of the maximal activity seen.

Sequence of Tumor necrosis factor (Homo sapiens) (P01375 whole entry, looked up): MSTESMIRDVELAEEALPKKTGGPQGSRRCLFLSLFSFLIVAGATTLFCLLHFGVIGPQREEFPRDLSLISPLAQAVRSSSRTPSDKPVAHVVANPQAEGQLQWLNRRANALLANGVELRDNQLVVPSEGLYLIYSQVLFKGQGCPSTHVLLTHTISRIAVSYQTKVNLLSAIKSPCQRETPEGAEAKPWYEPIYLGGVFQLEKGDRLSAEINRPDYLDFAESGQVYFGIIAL

`c1ccc2c(c1)ccc1ccccc12`: the outcome in assay [1] was inactive.

Turning to `OCCC(F)(F)C(F)(F)C(F)(F)C(F)(F)C(F)(F)C(F)(F)F`, the AC50 in assay [2] is 30 µM (active); in [5], 49.1 µM (active); in assay [6], 43.1 µM (active); in assay [7], 41.4 µM (active). Further, the outcome in [2], in [3], in [4], in [5], in [6] and in [7] was inactive. The outcome in assay [8] was inactive.

With `CCCCCCCCCCCCCC[N+](C)(C)C`, the AC50 in assay [2] was 11.5 µM (active); in [3], 45.3 nM (active); in assay [4], 2.81 µM (active); in assay [5], 4.27 µM (active); in assay [6] it was 1.48 µM (active); in [7] it was 2.59 µM (active). Further, in assay [8], the AC50 was 3.84 µM (active).

As to `C[C@@H]1C[C@H]2[C@@H]3CCC4=CC(=O)C=C[C@]4(C)[C@@]3(F)[C@@H](O)C[C@]2(C)[C@@]1(O)C(=O)COP(=O)(O)O`, the half-maximal activity concentration (AC50) in assay [2] is 0.485 µM (active); in [5] it was 863 nM (active) and 1.34 µM (active); in [6], 0.1 µM (active); in assay [7], 245 nM (active) and 100 nM (active). For the same compound, the outcome in assay [2], in [3], in [4] and in assay [8] was inactive.

`c1ccc2cc3c(ccc4ccccc43)cc2c1`: the outcome in assay [1] was inactive.

In the case of `NCC(F)(F)C(F)(F)C(F)(F)C(F)(F)C(F)(F)C(F)(F)C(F)(F)F`, the outcome in assay [2], in assay [3], in assay [4], in assay [5], in [6] and in [7] was inactive. In addition, in assay [8], the result was inactive.

For the compound `FC(F)(I)C(F)(F)C(F)(F)C(F)(F)C(F)(F)C(F)(F)I`, the AC50 was 25.6 µM (active) [middle of 5 runs] in assay [2], 20.6 µM (active) [middle of 5 runs] in assay [4], 21.2 µM (active) [middle of 5 runs] in [7] and 5.28 µM (active) [middle of 5 runs] in assay [8].

Turning to `c1ccc2c(c1)Cc1ccccc1-2`, in assay [1], the AC50 is 50 µM (active).

With `OCCC(F)(F)C(F)(F)C(F)(F)C(F)(F)C(F)(F)C(F)(F)C(F)(F)C(F)(F)F`, in [9], the outcome was inactive. In addition, the AC50 is 43.4 µM (active) and 40.7 µM (active) in assay [2]; 50.6 µM (active) and 53.6 µM (active) in assay [3]; 45.1 µM (active) and 45.8 µM (active) in assay [4]; 53.1 µM (active) and 52.6 µM (active) in [5]; 44.1 µM (active) and 43.9 µM (active) in assay [6]; 45.5 µM (active) and 41.3 µM (active) in [7]. Moreover, the AC50 in [8] was 13.4 µM (active) and 9.75 µM (active).

`CN1CCC[C@H]1c1cccnc1`: the compound was classed as inactive in assay [10], in [11], in [12], in assay [13], in assay [14] and in assay [15]. Also, the outcome in assay [16] and in [17] was inactive.

For `CC#C[C@]1(O)CC[C@H]2[C@@H]3CCC4=CC(=O)CCC4=C3[C@@H](c3ccc(N(C)C)cc3)C[C@@]21C`, the AC50 in assay [18] was 62 µM (active) and 24.4 µM (active); in assay [10], 50 µM (active) and 23.6 µM (active); in assay [11], 15.9 µM (active) and 27.7 µM (active); in assay [12], 13.3 µM (active) and 25.5 µM (active); in assay [1] it was 0.216 µM (active); in assay [13], 13.3 µM (active) and 25.1 µM (active). Moreover, the AC50 in assay [19] was 17.9 µM (active) and 23.1 µM (active); in [15] it was 16.7 µM (active) and 24.8 µM (active); in [9] it was 18 µM (active) and 23.2 µM (active); in assay [17], 16.5 µM (active) and 8.62 µM (active). In addition, the outcome in [16] was inactive.

For the compound `C=C(C)C(=O)OCCC(F)(F)C(F)(F)C(F)(F)C(F)(F)C(F)(F)C(F)(F)F`, the call in [9], in assay [2], in assay [3], in assay [4], in [5] and in assay [6] was inactive. Moreover, the outcome in assay [7] and in assay [8] was inactive.

For the compound `CC1=C(/C=C/C(C)=C/C=C/C(C)=C/C(=O)O)C(C)(C)CCC1`, the AC50 in [10] was 6.25 µM (active); in [20], 12.1 µM (active); in assay [14], 0.417 µM (active); in assay [16] it was 48 µM (active). For the same compound, the compound was classed as inactive in [12], in [13], in [15] and in [17].
